Values without a mark were called inactive.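 Rule for the calls, unless noted: active = cell viability at or below a set limit in both duplicate runs, the limit being the all-compound median minus 4 SD (cut at about 23% in these data, passing the limit was not always enough); inconclusive = no clear call, values can overlap the other calls; inactive = the rest.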 Inconclusive results are not listed.
Assay: viability gain of MRP-1-high H69AR cells under doxorubicin, pilot screen, MRP-1 activator project, CellTiter-Glo, duplicate (AID 807;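 active = viability increase at or above a cutoff of the median across tested compounds plus 3 SD, cut at about 8.5% in these data, passing the limit was not always enough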;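 note: compound pretreatment 18-22 h then 72 h combined with doxorubicin; 0% = doxorubicin alone and 100% = vehicle without doxorubicin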)
Details: H69AR viability with doxorubicin, CellTiter-Glo luminescence; at 10 µM; active compounds read high
In the case of CC1=C(C(=O)N(C)C)C(c2cccc(Cl)c2)NC(=O)N1 (configuration not stated), the viability increase is reported as 0.18%.
For COc1ccc(S(=O)(=O)N2CCN(C)CC2)cc1Br, the viability increase was -2.75%.
For CC1(C)Cc2c(C#N)c(NCCCO)nc(-c3ccccc3)c2CO1, the viability increase was -4.65%.
With O=C(O)c1ccc(NC(=O)C2C3CCC(C3)C2C(=O)O)cc1 (configuration not stated) the viability increase was -0.12%.
For COc1ccccc1C(=O)NCc1ccc2c(c1)OCO2, the viability increase was 0.91%.
For COc1ccc(OC)c(NC(=O)Nc2ccccc2C)c1, the viability increase was -3.16%.
Work on O=C(Cn1c(=O)oc2cc(S(=O)(=O)N3CCc4ccccc43)ccc21)NC1CCCC1 yielded a viability increase of -1.06%.
Molecule C=CCOc1cccc(C2C(C(=O)c3ccco3)=C(O)C(=O)N2CCN2CCOCC2)c1 (configuration not stated) has a viability increase of -2.85%.
COc1ccc(C2CC3CC(c4ccccc4)N2O3)cc1 (configuration not stated) gave a viability increase of -1.22%.
COc1ccc(N2CC(C(=O)NC3CC(C)(C)NC(C)(C)C3)CC2=O)cc1 (configuration not stated) gave a viability increase of 0.06%.
O=C(NCC1CCCO1)C1CC(=O)N(c2ccc(F)c(Cl)c2)C1 (configuration not stated) gave a viability increase of -1.68%.
Molecule COc1cc(NC(=O)COc2ccc(F)cc2)nc(OC)n1 has a viability increase of -3.92%.

Assay: growth suppression of beta-catenin knockout HCT116, pilot screen, human colon tumor cells (AID 823);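 note: 0% = wells killed by 20 µM Hyamine and 100% = untreated DMSO cell wells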
Details: CellTiter-Glo, 60 h, at 10 µM, active compounds read low
Molecule COCCNS(=O)(=O)c1cccc2cccnc12 has a viability of 97.8%.
Work on Cc1ccc(C)c(N2CCN(C(=O)CCS(=O)(=O)c3cccc4nonc34)CC2)c1 yielded a viability of 88.8%.
Molecule Cc1cccc(-n2ccnc2SCC(=O)Nc2nnc(C)s2)c1 has a viability of 76.9%.
In the case of CC(=O)CSc1nc2ccc(Nc3nc(N4CCOCC4)nc(N4CCOCC4)n3)cc2s1, the viability is reported as 66.6%.
CCOC(=O)c1c(CN(CC)CC)oc2cc(Br)c(O)cc12 showed a viability of 78.2%.
For CCc1ccc2nc(NC3=NCN(CCOC)CN3)nc(C)c2c1, the viability was 63%.
Work on CCN(Cc1ccccc1)S(=O)(=O)c1ccc(S(=O)(=O)N2CCN(CCC#N)CC2)cc1 yielded a viability of 90.7%.
CCCCS(=O)CC(COCc1ccccc1)OC(=O)CSc1nc(C)cc(C)n1 (configuration not stated) gave a viability of 97.6%.
COc1ccc(C(=O)N2CCC(C(=O)Nc3ccc(OC)c(OC)c3)CC2)cc1 showed a viability of 89.7%.
Molecule CSC1=NCCN1C(=O)Cc1ccc(Cl)cc1 has a viability of 108%.
In the case of O=C1NCCCC1C(=O)N1CCN(C(c2ccccc2)c2ccccc2)CC1 (configuration not stated), the viability is reported as 98.5%.
For O=C(CCNS(=O)(=O)c1cccc2nsnc12)NC1CCCc2ccccc21 (configuration not stated), the viability was 88.2%.
COc1ccc(C(=O)N2CCN(c3ccc(C)cc3C)CC2)cc1OC gave a viability of 72.9%.
For CCc1ccccc1N1CSC2=C(C#N)C(c3ccccc3F)CC(=O)N2C1 (configuration not stated), the viability was 78.8%.
CN1C(=O)CC(N2CCN(c3ncccn3)CC2)C1=O (configuration not stated) showed a viability of 103%.
Molecule CCCCN(C)CCNC(=O)Cn1c(=O)sc2ccccc21 has a viability of 99%.
Molecule Cc1ccc(S(=O)(=O)Cc2ccc(C(=O)N3CCN(c4ccccn4)CC3)o2)cc1 has a viability of 87.1%.
For CCOC(=O)C1CCN(C(=O)CN(c2ccc(OC)c(OC)c2)S(=O)(=O)c2ccccc2)CC1, the viability was 104%.
For CCc1cc(C(=O)COc2ccccc2F)c(O)cc1O, the viability was 96.1%.
For O=C(Cn1cc2c(n1)CCCC2)NCC1CCCO1 (configuration not stated), the viability was 103%.
Work on COC(=O)C(C(=O)OC)=C(/C=C/N(C)C)N(C)C yielded a viability of 99.2%.
CCCS(=O)(=O)c1nc(S(=O)(=O)c2ccc(C)cc2)c(N2CCCC2)s1 showed a viability of 103%.
In the case of COc1cccc(CNC(=O)CCS(=O)(=O)c2cccc3nonc23)c1, the viability is reported as 93.2%.
N#CC1=C(O)CCCn2c1nc1ccccc1c2=O gave a viability of 97%.
Molecule COc1cc(S(=O)(=O)NCc2ccc3c(c2)OCO3)ccc1Cl has a viability of 97.3%.
Cc1nc2sc(C(c3ccccc3)N3CCN(CCO)CC3)c(O)n2n1 (configuration not stated) showed a viability of 106%.
CC1=CC(C)(C)N(C(=O)CSc2nccn2C)c2cc(C)ccc21 showed a viability of 84.6%.
Work on c1ccc(-c2nnc(-c3ccccn3)nn2)nc1 yielded a viability of 68.2%.
Molecule CC1=C(C(=O)N(C)C)C(c2cccc(Cl)c2)NC(=O)N1 (configuration not stated) has a viability of 99.1%.
Work on COc1ccc(S(=O)(=O)N2CCN(C)CC2)cc1Br yielded a viability of 95%.
With CC1(C)Cc2c(C#N)c(NCCCO)nc(-c3ccccc3)c2CO1 the viability was 88%.
Work on O=C(O)c1ccc(NC(=O)C2C3CCC(C3)C2C(=O)O)cc1 (configuration not stated) yielded a viability of 101%.
Work on COc1ccccc1C(=O)NCc1ccc2c(c1)OCO2 yielded a viability of 107%.
In the case of COc1ccc(OC)c(NC(=O)Nc2ccccc2C)c1, the viability is reported as 102%.
In the case of O=C(Cn1c(=O)oc2cc(S(=O)(=O)N3CCc4ccccc43)ccc21)NC1CCCC1, the viability is reported as 78.8%.
For C=CCOc1cccc(C2C(C(=O)c3ccco3)=C(O)C(=O)N2CCN2CCOCC2)c1 (configuration not stated), the viability was 94.1%.
COc1ccc(C2CC3CC(c4ccccc4)N2O3)cc1 (configuration not stated) showed a viability of 89.3%.
For COc1ccc(N2CC(C(=O)NC3CC(C)(C)NC(C)(C)C3)CC2=O)cc1 (configuration not stated), the viability was 99.8%.
In the case of O=C(NCC1CCCO1)C1CC(=O)N(c2ccc(F)c(Cl)c2)C1 (configuration not stated), the viability is reported as 86.7%.
Molecule COc1cc(NC(=O)COc2ccc(F)cc2)nc(OC)n1 has a viability of 101%.

From PubChem BioAssay
